This note sets out measurements from the supplement of paper PMC12045047.

The structures appear in SMILES notation. Unmarked numbers belong to inactive results.

One experiment deals with primary human airway basal cells (HBEC, luciferase-transduced). Put plainly: proliferation (luciferase bioluminescence) Z score relative to plate mean; higher = more proliferation / more cells, active = 1.96 or more. The note with it: donor: 1; 0.5 µM; library: ENZO Libraries; 4 days. How it is done:
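Primary human bronchial epithelial (airway basal) cells from two donors, lentivirally transduced with pHIV-Luc-ZsGreen, were seeded at 2000 cells/well in 384-well plates in FAD medium with ENZO or Prestwick library compounds and cultured for 4 days. Luciferin was then added and bioluminescence was read as a measure of cell number. Relative light units were converted to Z scores against the plate, and the mean of triplicate wells is reported.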
Consider `N#C/C(=C\c1ccc(O)c(O)c1)C(N)=S`, for which the proliferation is -0.0372.

Regarding `CCC(=O)CCCCC[C@@H]1NC(=O)[C@H]2CCCCN2C(=O)[C@H]([C@@H](C)CC)NC(=O)[C@H](Cc2cn(OC)c3ccccc23)NC1=O` [Apicidin], the proliferation was -0.149.

On to `N#CC(C#N)=Cc1cc(O)c(O)c(O)c1`, for which the proliferation is -0.0382.

As for `CC(=O)c1c(O)c(C)c(O)c(Cc2c(O)c3c(c(C(=O)/C=C/c4ccccc4)c2O)OC(C)(C)C=C3)c1O` [Rottlerin], the proliferation is 0.583.

On to `N[C@@H]1C[C@H]1c1ccccc1.N[C@H]1C[C@@H]1c1ccccc1` [Tranylcypromine hemisulfate], for which the proliferation was -0.212.

In the case of `N#CC(C#N)=Cc1ccc(O)c(O)c1`, the proliferation is 0.456.

Consider `COC[C@H]1OC(=O)c2coc3c2[C@@]1(C)C1=C(C3=O)[C@@H]2CCC(=O)[C@@]2(C)C[C@H]1OC(C)=O` [Wortmannin], for which the proliferation was -1.04.

In the case of `CC(=O)Oc1ccc(/C=C/c2cc(OC(C)=O)cc(OC(C)=O)c2)cc1` [Triacetylresveratrol], the proliferation was 1.28.

With `C/C(O)=C(\C#N)C(=O)Nc1cc(Br)ccc1Br`, the proliferation is 0.22.

In the case of `NCCc1ccc(S(=O)(=O)F)cc1`, the proliferation was -0.284.

For the compound `N#CC(C#N)=Cc1cc(O)c(O)c([N+](=O)[O-])c1`, the proliferation is -0.414.

On to `Cc1cc(O)c2c(=O)c3c(O)cc(O)c4c5c(O)cc(O)c6c(=O)c7c(O)cc(C)c8c1c2c(c34)c(c78)c65` [Hypericin], for which the proliferation is 0.248.

Take `N#CC(C#N)=Cc1ccc([N+](=O)[O-])c(O)c1`: the proliferation was -0.571.

Still in this experiment, the particulars now being: donor: 1; 5 µM; library: ENZO Libraries; 4 days.
For the compound `N#C/C(=C\c1ccc(O)c(O)c1)C(N)=S`, the proliferation was -0.285.

On to `CCC(=O)CCCCC[C@@H]1NC(=O)[C@H]2CCCCN2C(=O)[C@H]([C@@H](C)CC)NC(=O)[C@H](Cc2cn(OC)c3ccccc23)NC1=O` [Apicidin], for which the proliferation is -0.303.

For `N#CC(C#N)=Cc1cc(O)c(O)c(O)c1`, the proliferation is -0.000622.

Regarding `CC(=O)c1c(O)c(C)c(O)c(Cc2c(O)c3c(c(C(=O)/C=C/c4ccccc4)c2O)OC(C)(C)C=C3)c1O` [Rottlerin], the proliferation was -0.384.

As for `N[C@@H]1C[C@H]1c1ccccc1.N[C@H]1C[C@@H]1c1ccccc1` [Tranylcypromine hemisulfate], the proliferation is -0.48.

Turning to `N#CC(C#N)=Cc1ccc(O)c(O)c1`, the proliferation was 0.134.

For `COC[C@H]1OC(=O)c2coc3c2[C@@]1(C)C1=C(C3=O)[C@@H]2CCC(=O)[C@@]2(C)C[C@H]1OC(C)=O` [Wortmannin], the proliferation was -0.831.

`CC(=O)Oc1ccc(/C=C/c2cc(OC(C)=O)cc(OC(C)=O)c2)cc1` [Triacetylresveratrol]: the proliferation is 4.6 (active).

As for `C/C(O)=C(\C#N)C(=O)Nc1cc(Br)ccc1Br`, the proliferation is 0.228.

For the compound `NCCc1ccc(S(=O)(=O)F)cc1`, the proliferation is -0.0822.

In the case of `N#CC(C#N)=Cc1cc(O)c(O)c([N+](=O)[O-])c1`, the proliferation was -0.101.

Turning to `Cc1cc(O)c2c(=O)c3c(O)cc(O)c4c5c(O)cc(O)c6c(=O)c7c(O)cc(C)c8c1c2c(c34)c(c78)c65` [Hypericin], the proliferation is -0.261.

On to `N#CC(C#N)=Cc1ccc([N+](=O)[O-])c(O)c1`, for which the proliferation was -0.0791.
